Records with an inconclusive call do not appear. A number with no mark means an inactive call. Calls of active or inactive are those of the source. Calls come from the whole dose curve; as a rule, active = well fitted inhibition curve with a large enough effect; inconclusive = small, poorly fitted or top-dose-only effect, or effect the other way; inactive = flat fitted curve, though single readings scatter.
The compounds below were run against D(1A) dopamine receptor (Homo sapiens) (UniProt P21728) (assay: HTS Assay for Allosteric Agonists of the Human D1 Dopamine Receptor: Primary Screen for Antagonists (AID 488983; note: nearly all actives have a fitted effect of over 65% in size)). Conditions: D1 receptor cell assay, antagonist mode, qHTS titration; series mostly up to 41.8 µM; activity change, negative = inhibition: at the top concentration.
Chain of D(1A) dopamine receptor (Homo sapiens) (P21728 whole entry, looked up): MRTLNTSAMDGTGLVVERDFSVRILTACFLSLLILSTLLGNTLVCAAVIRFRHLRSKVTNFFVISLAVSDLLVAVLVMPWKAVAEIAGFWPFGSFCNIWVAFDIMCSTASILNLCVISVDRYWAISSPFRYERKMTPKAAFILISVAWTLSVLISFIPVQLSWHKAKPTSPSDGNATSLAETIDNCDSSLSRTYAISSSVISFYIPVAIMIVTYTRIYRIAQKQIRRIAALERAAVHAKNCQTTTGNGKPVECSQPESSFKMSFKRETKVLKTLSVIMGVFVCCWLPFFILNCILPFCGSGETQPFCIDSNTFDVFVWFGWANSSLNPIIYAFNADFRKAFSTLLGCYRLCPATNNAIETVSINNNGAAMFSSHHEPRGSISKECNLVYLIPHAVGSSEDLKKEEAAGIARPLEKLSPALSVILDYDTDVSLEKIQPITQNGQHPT
Excerpt: Dopamine receptors (DARs) are involved in the etiology and/or therapy of a number of neuropsychiatric and endocrine disorders. For instance, all receptor-based antiparkinsonian drugs work via stimulating the […] DAR subtype whereas all FDA-approved antipsychotic agents are antagonists of this receptor. […] There are three different types of allosteric modulators that we are seeking, two of which will stimulate or augment receptor signaling, allosteric agonists and potentiators, while the third, allosteric antagonists, will attenuate receptor signaling. The present primary screening assay measures compound agonism by tracking calcium flux in a […], inducible Hek293 Trex D1 cell line.
Freshly passaged cells are plated in 1536 well black, clear bottom plates at a density of 4000 cells/well in 3 ul of complete media containing 1x tetracycline inducer. After an overnight incubation at 30 C in 5% CO2, cells are loaded with 2 ul of the no wash Calcium Assay Kit (ABD Bioquest) and incubated at room temperature for 30 to 90 minutes. A 10 cycle (1 second/cycle) baseline measurement is taken and then the FDSS online 1536 pintool delivers 23 nl of compound library (as well as dopamine controls) to the plate. The plate is measured for kinetically at 1 cycle/sec for 180 seconds and is considered to be the agonist portion of the assay (eg, compounds which activate a positive calcium response during this portion are flagged as potential agonists). Following the 180 second read, 1 ul of an EC80 of dopamine is delivered by an onboard pipette head. Measurements are taken kinetically for an additional 180 seconds.
% is set by controls: 0 for no effect and ±100 for the full control effect.

Row | SMILES | activity change, negative = inhibition [%] | outcome
1 | NCCc1ccc(O)cc1 | -0.806 | 
2 | C=C(C)[C@H]1CN[C@H](C(=O)O)[C@H]1CC(=O)O | 6.86 | 
3 | CC(NC(C)(C)C)C(=O)c1cccc(Cl)c1 (stereo not drawn) | 9.93 | 
4 | CC(C)N(CCC(C(N)=O)(c1ccccc1)c1ccccn1)C(C)C (stereo not drawn) |  | inactive
5 | O=C(O)CCCc1ccc(N(CCCl)CCCl)cc1 | -3.95 | 
6 | Cc1ncsc1CCCl | -2.65 | 
7 | O=P1(N(CCCl)CCCl)NCCCO1 (stereo not drawn) | 5.94 | 
8 | CCC1(c2ccc(N)cc2)CCC(=O)NC1=O (stereo not drawn) | 4.21 | 
9 | CN1C(=O)CCS(=O)(=O)C1c1ccc(Cl)cc1 (stereo not drawn) | -6.52 | 
10 | CCCCC/C=C\C/C=C\C/C=C\C/C=C\CCCC(=O)NCC(=O)O | -9.17 | 
11 | O=c1[nH]oc2c1CCNC2 | 5.55 | 
12 | COc1ccc2c(c1OC)C(=O)O[C@H]2[C@@H]1c2cc3c(cc2CCN1C)OCO3 | 2.67 | 
13 | CC(C)(C)NCC(O)c1ccccc1Cl (stereo not drawn) | 7.6 | 
